In the supplement of paper PMC6555819:

Tested on: PPARg:RXRa IVT, anti-PPARg (NR concentration 270 nM, RXRa partner concentration 90 nM)
Assay: PBM binding z-score (relative to random genomic background probes); higher = stronger binding; sequences stand for … in GC…GCGATTGACAGCGTAGAATGAAGG
How it was run: (§1)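 Random background probes are the reference for binding z-scores. These scores derive from regression-normalized fluorescence on custom Agilent 4×180K protein-binding microarrays incubated 1 h with ligand-free nuclear receptor dimers. Binding was detected with antibodies against each partner (one per run).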

Point of comparison: CCTGGTAGGTCAATGGTCAGCTAAAGCAGCTCGC, PBM binding z-score 5.35. Against it:
- TATACAGGGTCAAAGGCCCGAGTACGAATGTCGA — lower, 4.09
- TCTTGTAGCTCAAGCAGGTTAAGAAAGCCTGAGT — lower, -0.0591
- TCTTGTGGATCAAAGGTTAAGAAAGCCGAAGCCT — lower, 3.48
- TCTTGTAGTTCAAGCAGGTTAAGAAAGCCTGAGT — lower, 0.625
- CCTACTGGGCCAAAGGTCACTGATTCCAATGCTC — higher, 7.12
- TCTGCAAGGTCAACGATGGTCAGCTAATCTGCTA — lower, 3.91
- GCAGACAGGTGAAACGAAGGTAACTCAGGGTGGC — lower, 0.555
- ATCGAAAGCTCGAAGGTGAGTATACCCACCCGAA — lower, -0.157
- CATACAGGGTCAGCAAGGCCAGAGTAGGGACGGC — lower, 2.54
- TCATATCGGTAAAGGTGAAAGTCGAACGATATGA — lower, 2.05
- CCTTACGGGTCACTGACAGGCTATAGCATTTGGA — lower, 3.67
- GTACCAAGCTGAATAGGTCGTTGATGAGTAGGCG — lower, -0.114
- CGTCCAAGGTGAGCAGGTCAGTGAAAGCGACGTG — lower, 2.14
- TCATATAGGTAAACGTGAAAGTCGAACGATATGA — lower, 2.6
- TCGAGTGGGTTAGTCGGGGCATTCAGCCAACATA — lower, 1.4
- AGAATGAGGTTGTTAAGATCAGGGAATTGCGGTC — lower, -0.103
- CTCGAAAGGTCGGTTAAGGTGAGTATACGGATAA — lower, 1.14
- CGTAGTTGGTCAAGGTCACACACGCTATAGGTAC — lower, 3.93
- CCTGCTAGGTCAATGGTGAGCTAAAGCAGCTCGC — lower, 3.22
- CCTTACGTGTCAAGGTTATAGCACGGGTGGTACG — lower, 0.962
- CAAACTAGGTCAAGAGGTCAAAGTCCGCTTCCCG — higher, 8.35
- TAGCCTTGGTCAGATCGGGCCAGTATACGCTATA — lower, -0.297
- CCAGACAGGTGAAAGGGAACTCAGTCTGGTACGC — lower, 1.02
- TCGAGTAGGTTACCAATGGGGCAGTCAGCTTTCT — lower, 2.43
- TCTCGTAGATCAGCAGGTTAAGAAAGCTGGCCAA — lower, -0.478
- CGTCCAAGGCCAGAGAGGTCAGTGAATGCCGAGT — lower, 0.381
- CCAGACAGGTGCGAAGGTAACTCAGCCTCGATTA — lower, -0.749
- CCTATTGGGCCAAAAAGGTCATTGATGCCGATAA — lower, 2.64
- CGTCCAAGGTCAAGGTCATTGAAAGAGACTCGAA — lower, 5.03
- ATCTCTAGGTAAAGATAGTTAAGTGAATGCAAAT — lower, 1.42
- TCGTGTAGATCAAAGGTTAAGAAAGCCGAAGCCT — lower, 2.22
- ACAGACAGATGATGAAGGTAACTCAGGCTATCAT — lower, -0.00444
- AGAATGAGGGCAATGAGTTGATAGCACGGGTGGC — lower, 3.33
- CCTACTGGGCCACGAAAGGTCATTTATTCAGTGA — higher, 5.64
- ACTTACGGGTCAACGAGGTTATAGAACGCGTATA — lower, 4.42
- TAGCCTAGGTCATTCAGGGGCCAGTATAGAAAGC — lower, 2.89
- GCTTACGGGTCAAAGGTTATAGCTTGAATAGAAT — higher, 5.72
- CGAACTAGGTCATGGACAGTGAATCTCCGCACGC — higher, 8.2
- CAAACTAGGTCAAAGGTCTAAGTCGAGCCAACCA — higher, 8.69

Tested on: PPARg DBDmut:RXRa IVT, anti-PPARg (DBD mutation: PPARg1 K132A/R137A, NR concentration 270 nM, RXRa partner concentration 90 nM)
Assay: as above
How it was run: as §1

Point of comparison: TAGCCTAGGTCATTCAGGGGCCAGTATAGAAAGC, PBM binding z-score -0.179. Against it:
- TATACAGGGTCAAAGGCCCGAGTACGAATGTCGA — higher, 1.37
- TCTTGTAGCTCAAGCAGGTTAAGAAAGCCTGAGT — lower, -0.768
- TCTTGTGGATCAAAGGTTAAGAAAGCCGAAGCCT — higher, 0.81
- TCTTGTAGTTCAAGCAGGTTAAGAAAGCCTGAGT — lower, -0.45
- CCTACTGGGCCAAAGGTCACTGATTCCAATGCTC — higher, 0.0303
- TCTGCAAGGTCAACGATGGTCAGCTAATCTGCTA — higher, -0.02
- GCAGACAGGTGAAACGAAGGTAACTCAGGGTGGC — higher, 0.0896
- ATCGAAAGCTCGAAGGTGAGTATACCCACCCGAA — higher, 0.15
- CATACAGGGTCAGCAAGGCCAGAGTAGGGACGGC — higher, 0.587
- TCATATCGGTAAAGGTGAAAGTCGAACGATATGA — higher, 0.818
- CCTTACGGGTCACTGACAGGCTATAGCATTTGGA — higher, 0.647
- GTACCAAGCTGAATAGGTCGTTGATGAGTAGGCG — lower, -1.16
- CCTGGTAGGTCAATGGTCAGCTAAAGCAGCTCGC — higher, 0.462
- CGTCCAAGGTGAGCAGGTCAGTGAAAGCGACGTG — lower, -0.318
- TCATATAGGTAAACGTGAAAGTCGAACGATATGA — higher, 1.4
- TCGAGTGGGTTAGTCGGGGCATTCAGCCAACATA — higher, 0.134
- AGAATGAGGTTGTTAAGATCAGGGAATTGCGGTC — lower, -0.954
- CTCGAAAGGTCGGTTAAGGTGAGTATACGGATAA — higher, 0.246
- CGTAGTTGGTCAAGGTCACACACGCTATAGGTAC — higher, 0.825
- CCTGCTAGGTCAATGGTGAGCTAAAGCAGCTCGC — lower, -0.736
- CCTTACGTGTCAAGGTTATAGCACGGGTGGTACG — lower, -0.292
- CAAACTAGGTCAAGAGGTCAAAGTCCGCTTCCCG — higher, 2.14
- TAGCCTTGGTCAGATCGGGCCAGTATACGCTATA — lower, -0.203
- CCAGACAGGTGAAAGGGAACTCAGTCTGGTACGC — higher, 0.273
- TCGAGTAGGTTACCAATGGGGCAGTCAGCTTTCT — lower, -0.721
- TCTCGTAGATCAGCAGGTTAAGAAAGCTGGCCAA — lower, -0.653
- CGTCCAAGGCCAGAGAGGTCAGTGAATGCCGAGT — lower, -0.198
- CCAGACAGGTGCGAAGGTAACTCAGCCTCGATTA — lower, -1.66
- CCTATTGGGCCAAAAAGGTCATTGATGCCGATAA — higher, 0.177
- CGTCCAAGGTCAAGGTCATTGAAAGAGACTCGAA — higher, 0.777
- ATCTCTAGGTAAAGATAGTTAAGTGAATGCAAAT — higher, 0.229
- TCGTGTAGATCAAAGGTTAAGAAAGCCGAAGCCT — lower, -0.315
- ACAGACAGATGATGAAGGTAACTCAGGCTATCAT — higher, 1.17
- AGAATGAGGGCAATGAGTTGATAGCACGGGTGGC — higher, 0.634
- CCTACTGGGCCACGAAAGGTCATTTATTCAGTGA — lower, -0.2
- ACTTACGGGTCAACGAGGTTATAGAACGCGTATA — higher, 1.71
- GCTTACGGGTCAAAGGTTATAGCTTGAATAGAAT — higher, 1.28
- CGAACTAGGTCATGGACAGTGAATCTCCGCACGC — higher, 2.01
- CAAACTAGGTCAAAGGTCTAAGTCGAGCCAACCA — higher, 8.12
